Laboratory results: PubChem BioAssay (NCATS)
Results filed as inconclusive are left out. Active and inactive are the calls of the source. Unless noted, how the calls were made is not given here.

Experiments:
[1] = qHTS Assay for Identifying Gametocytocidal Compounds (AID 743244; active means well fitted curve in the direction sought with a large enough effect; an effect the other way counts as inactive or inconclusive; further: potency means the concentration at half of the fitted maximal effect;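 on max response: on the % scale 0 is the no-effect control and ±100 the full control effect; actives lower the fluorescent signal which means gametocytes are killed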); details: P. falciparum 3D7 stage III-V gametocytes, alamarBlue, 72 h; max response: stronger effect = lower value
Summary of the method: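 In this qHTS viability screen, late-stage 3D7 gametocytes are incubated with compound for 72 h, then with alamarBlue for 24 h; reduced resorufin fluorescence marks killing.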

[2] = qHTS profiling for inhibitors of Plasmodium falciparum (3D7) proliferation (AID 743322);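 further: infected erythrocytes exposed to compound for 72 h before lysis; 100% = DMSO vehicle wells and 0% = 0.29 µM artemisinin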; details: P. falciparum 3D7 proliferation; at 28.7 µM (top of the series)
Summary of the method: (§1)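 Parasite DNA was quantified by SYBR Green I fluorescence (ex 485, em 535 nm) after overnight lysis in saponin/Triton buffer at room temperature. Cultures at 0.3% parasitemia and 2.5% hematocrit were first exposed to compound for 72 h at 37 C; signals were normalised to artemisinin (0.29 uM) and vehicle wells.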

[3] = qHTS profiling for inhibitors of Plasmodium falciparum (DD2) proliferation (AID 743323); details: lower = more inhibition; at 28.7 µM (top of the series)
Summary of the method: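 P. falciparum Dd2-infected erythrocytes (0.3% parasitemia, 2.5% hematocrit) exposed 72 h at 37 C, 5% CO2. Lysis with SYBR Green, overnight at room temperature, fluorescence 485/535 nm; normalized to 0.29 uM artemisinin and DMSO.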

[4] = qHTS profiling of the MIPE4 collection as inhibitors of Plasmodium falciparum (3D7) proliferation (AID 743344);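 further: scaled between DMSO vehicle wells and 0.29 µM artemisinin as full inhibition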; details: P. falciparum 3D7 in erythrocytes, SYBR Green DNA fluorescence, 72 h; at 28.5 µM (top of the series) unless noted
Summary of the method: as §1

[5] = qHTS profiling of the MIPE4 collection as inhibitors of Plasmodium falciparum (DD2) proliferation (AID 743345); details: P. falciparum Dd2 in erythrocytes, SYBR Green DNA, 72 h; at 28.5 µM (top of the series) unless noted
Summary of the method: as §1

[6] = qHTS profiling of the MIPE4 collection as inhibitors of Plasmodium falciparum (DD2) proliferation (Rep 2) (AID 743346); details: P. falciparum Dd2 in erythrocytes, SYBR Green DNA, 72 h; at 28.5 µM (top of the series) unless noted
Summary of the method: as §1

[7] = qHTS profiling of the MIPE4 collection as inhibitors of Plasmodium falciparum (HB3) proliferation (AID 743347);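 further: plate controls were DMSO vehicle wells for no effect and artemisinin wells for full effect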; details: P. falciparum HB3 in erythrocytes, SYBR Green DNA, 72 h; at 28.5 µM (top of the series) unless noted
Summary of the method: as §1

[8] = High-throughput drug toxicity screening in the BPDCN cell line Gen2.2 (AID 1224824); details: Gen2.2 BPDCN cells; at 45.8 µM (top of the series) unless noted;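 further: cells exposed to compounds for 48 h before reading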
Summary of the method: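 Readout is ATP luminescence from Gen2.2 cells after two days of drug exposure in serum-containing medium at 37 °C. Values express percent activity, with vehicle defining full signal and 9.2 uM bortezomib defining zero.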

[9] = High-throughput drug toxicity screening in the BPDCN cell line Cal-1 (AID 1224825); details: Cal-1 BPDCN cell viability, qHTS; at 45.8 µM (top of the series) unless noted;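 further: cells exposed to compounds for 48 h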
Summary of the method: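 Percent activity derived from CellTiter-Glo luminescence, scaling DMSO to 100% and 9.2 uM final bortezomib to 0%. BPDCN Cal-1 cells (500/well, RPMI plus 10% FBS) incubated with compounds 48 hours at 37C before reading.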

[10] = qHTS assay for measurement of the activity of small molecule inhibitors on Zika virus induced Caspase-3 activity in human iPSC derived neural progenitor cells (hNPCs) (AID 1224857; active means well fitted curve in the direction sought with a large enough effect; an effect the other way counts as inactive or inconclusive; further: nearly all actives have a fitted effect of over 65% in size; further: potency means the concentration at half of the fitted maximal effect)
Summary of the method: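 In medium with heparin 2 ug/ml and cyclopamine 2 uM, hNPCs (350 cells/well) received compound for one hour and then Zika virus at 2 FFU/cell; caspase activity was measured by Caspase-Glo 3/7 luminescence 6 h post-infection.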

[11] = qHTS assay for measurement of the activity of small molecule inhibitors on Zika virus induced Caspase-3 activity in human astrocytoma cells (AID 1224859; active means well fitted curve in the direction sought with a large enough effect; an effect the other way counts as inactive or inconclusive;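 further: plate controls were ZIKV-infected untreated cells for no effect and uninfected cells for full effect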)
Summary of the method: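 A cell-based luminescent caspase-3/7 assay used SNB-19 cells infected with ZIKV (2 FFU/cell) for 6 h following 1 h compound pretreatment.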

[12] = qHTS profiling for inhibitors of Plasmodium falciparum (HB3) proliferation (AID 743324; active means well fitted curve in the direction sought with a large enough effect; an effect the other way counts as inactive or inconclusive;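 further: 100% = DMSO vehicle wells and 0% = artemisinin-treated control wells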); details: Plasmodium falciparum HB3 blood-stage proliferation; at 28.7 µM (top of the series)
Summary of the method: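 SYBR Green fluorescence (485 ex/535 em) of lysed cultures, incubated overnight at room temperature in the dark, quantifies parasite DNA. Infected erythrocytes at 0.3% parasitemia and 2.5% hematocrit were exposed 72 h; values normalized to DMSO and 0.29 uM artemisinin controls.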

Structure (SMILES)	Potency [1]	remaining parasite growth % (stronger effect = lower value) [2]	activity, percent of control [3]	parasite growth, % of DMSO control [4]	parasite growth remaining, % of DMSO control (lower = more inhibition) [5]	parasite growth, % of control (lower = inhibition) [6]	growth, % of control [7]	cell viability, % of control (lower = more cytotoxic) [8]	viability (% of control) [9]	Potency [10]	Potency [11]	max response [1]	remaining proliferation (% of control), lower = more inhibition [12]
CC1(C)OC2=C(C(=O)c3ccccc3C2=O)[C@H](NCc2ccccc2)[C@H]1O	0.743 µM (active)	-2.33%	0.336%	6.23%	7.16%	6.48%	3.94%	12%	8.3%	18.7 µM (active)	inactive	–	–
CC(=O)SC[C@@H](C)C(=O)N1CCC[C@H]1C(=O)N[C@@H](Cc1ccccc1)C(=O)O	–	–	103%	100%	102%	69.5%	111%	132%	123%	inactive	inactive	7.13% (inactive)	–
COc1cc2ncn(-c3cc(OCc4ccccc4C(F)(F)F)c(C(N)=O)s3)c2cc1OC	–	–	43.8%	41.3%	65%	44.3%	35.9%	43.1%	4.46%	inactive	inactive	18.7% (inactive)	13%
CNc1nccc(-c2cccnc2Oc2cc(C(=O)Nc3cccc(C(F)(F)F)c3)ccc2C)n1	–	–	13.8%	6.2%	31.1%	19.8%	7.15%	13%	15.7%	inactive	inactive	8.44% (inactive)	3.23%
CC[C@H](CO)Nc1nc(NCc2ccccc2)c2ncn(C(C)C)c2n1	–	–	–	20%	–	–	–	11.9%	29.5%	inactive	inactive	-4.23% (inactive)	–
O=C(O)[C@H](Cc1c[nH]c2ccccc12)N1C(=O)c2ccccc2C1=O	–	–	104%	99.6% [at 57.5 µM]	98.7% [at 57.5 µM]	77% [at 57.5 µM]	106% [at 57.5 µM]	151% [at 92.2 µM]	104% [at 92.2 µM]	inactive	inactive	33.4% (inactive)	–
Cc1cc(Nc2cc(N3CCN(C)CC3)nc(Sc3ccc(NC(=O)C4CC4)cc3)n2)n[nH]1	23.5 µM (active)	–	68.3%	11.5%	16%	22.4%	2.93%	36.4%	12.3%	inactive	inactive	–	9.14%
O=C(O)CO.[NH2-].[NH2-].[Pt+2]	–	–	–	92.3%	95.3%	83.9%	94.7%	124%	100%	inactive	inactive	-5.78% (inactive)	–
